{"source": "the supplement of paper PMC8285479", "test_system": "NCI-H1944", "assay": "normalised cell viability (NPI; 0 = phenylarsine oxide control, 1 = DMSO control) (fraction of DMSO control); NCI-H1944 is a non-small cell lung cancer line; higher = more viable cells (less compound toxicity)", "details": "6 days", "key": {"[1]": {"details": "glucocorticoid arm: hydrocortisone 2.75 uM co-treatment, compound 1 µM"}, "[2]": {"details": "glucocorticoid arm: hydrocortisone 2.75 uM co-treatment, compound 5 µM"}, "[3]": {"details": "glucocorticoid arm: hydrocortisone 2.75 uM pre-treated 2 days and continued, compound 1 µM"}, "[4]": {"details": "glucocorticoid arm: hydrocortisone 2.75 uM pre-treated 2 days and continued, compound 5 µM"}, "[5]": {"details": "glucocorticoid arm: vehicle, compound 1 µM"}, "[6]": {"details": "glucocorticoid arm: vehicle, compound 5 µM"}}, "note": "Structures can show the parent of a compound that is named as a salt. ± gives the standard deviation of the averaged measurements. The full ranking holds about 1,900 compounds; the median of “normalised cell viability (NPI; 0 = phenylarsine oxide control, 1 = DMSO control)” is about 1, and the lowest 2% start at about 0.039. What follows is part of a selection rich in the lowest values, with near analogues and random picks from the rest.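 Further: CTB read-out in 384-well plates, triplicate wells, NPI normalised per plate against 1 µM phenylarsine oxide (0) and 0.1% DMSO (1) controls.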", "data": [{"compound": "COc1cc2c(cc1C(F)(F)F)N(C(=O)Nc1cc(F)cc(-c3cccnc3)c1)CC2", "values": [{"measurement": "normalised cell viability", "setting": "[1]", "result": "0.994 ± 0.017"}, {"measurement": "normalised cell viability", "setting": "[2]", "result": "0.0391 ± 0.01"}, {"measurement": "normalised cell viability", "setting": "[3]", "result": "1.02 ± 0.01"}, {"measurement": "normalised cell viability", "setting": "[4]", "result": "0.903 ± 0.021"}, {"measurement": "normalised cell viability", "setting": "[5]", "result": "0.974 ± 0.028"}, {"measurement": "normalised cell viability", "setting": "[6]", "result": "0.00107 ± 0.00012"}]}, {"compound": "Cn1ccc2cc3c(cc21)CCN3C(=O)Nc1cccnc1", "values": [{"measurement": "normalised cell viability", "setting": "[1]", "result": "1.02 ± 0.011"}, {"measurement": "normalised cell viability", "setting": "[2]", "result": "1.01 ± 0.018"}, {"measurement": "normalised cell viability", "setting": "[3]", "result": "1.05 ± 0.021"}, {"measurement": "normalised cell viability", "setting": "[4]", "result": "1.02 ± 0.017"}, {"measurement": "normalised cell viability", "setting": "[5]", "result": "1.03 ± 0.011"}, {"measurement": "normalised cell viability", "setting": "[6]", "result": "1.01 ± 0.01"}]}, {"compound": "COc1ccc2cc(-c3nc(-c4ccc([S+](C)[O-])cc4)[nH]c3-c3ccncc3)ccc2c1", "note": "(configuration not stated) [Tie2 kinase inhibitor]", "values": [{"measurement": "normalised cell viability", "setting": "[1]", "result": "1 ± 0.016"}, {"measurement": "normalised cell viability", "setting": "[2]", "result": "1.002 ± 0.0072"}, {"measurement": "normalised cell viability", "setting": "[3]", "result": "0.992 ± 0.0087"}, {"measurement": "normalised cell viability", "setting": "[4]", "result": "1 ± 0.018"}, {"measurement": "normalised cell viability", "setting": "[5]", "result": "0.997 ± 0.0017"}, {"measurement": "normalised cell viability", "setting": "[6]", "result": "0.9943 ± 0.0098"}]}, {"compound": "CN1CCc2c(c3ccccc3n2Cc2ccc(C(=O)NO)cc2)C1", "note": "[Tubastatin A]", "values": [{"measurement": "normalised cell viability", "setting": "[1]", "result": "0.984 ± 0.013"}, {"measurement": "normalised cell viability", "setting": "[2]", "result": "0.983 ± 0.026"}, {"measurement": "normalised cell viability", "setting": "[3]", "result": "0.983 ± 0.023"}, {"measurement": "normalised cell viability", "setting": "[4]", "result": "1.01 ± 0.023"}, {"measurement": "normalised cell viability", "setting": "[5]", "result": "0.991 ± 0.011"}, {"measurement": "normalised cell viability", "setting": "[6]", "result": "0.9927 ± 0.0063"}]}, {"compound": "CN1CCc2c(c3ccccc3n2Cc2ccc(C(=O)NO)cc2)C1", "note": "[Tubastatin A HCl]", "values": [{"measurement": "normalised cell viability", "setting": "[1]", "result": "0.9623 ± 0.0086"}, {"measurement": "normalised cell viability", "setting": "[2]", "result": "0.859 ± 0.016"}, {"measurement": "normalised cell viability", "setting": "[3]", "result": "0.967 ± 0.0035"}, {"measurement": "normalised cell viability", "setting": "[4]", "result": "0.913 ± 0.025"}, {"measurement": "normalised cell viability", "setting": "[5]", "result": "0.999 ± 0.01"}, {"measurement": "normalised cell viability", "setting": "[6]", "result": "0.9903 ± 0.0042"}]}, {"compound": "Cn1cc(C(=O)OCC2CCN(CCNS(C)(=O)=O)CC2)c2ccccc21", "values": [{"measurement": "normalised cell viability", "setting": "[1]", "result": "1.01 ± 0.01"}, {"measurement": "normalised cell viability", "setting": "[2]", "result": "0.997 ± 0.014"}, {"measurement": "normalised cell viability", "setting": "[3]", "result": "1.02 ± 0.011"}, {"measurement": "normalised cell viability", "setting": "[4]", "result": "1.03 ± 0.014"}, {"measurement": "normalised cell viability", "setting": "[5]", "result": "1.017 ± 0.0058"}, {"measurement": "normalised cell viability", "setting": "[6]", "result": "1.023 ± 0.0058"}]}, {"compound": "NS(=O)(=O)c1cc(C(=O)O)c(NCc2ccco2)cc1Cl", "note": "[Furosemide]", "values": [{"measurement": "normalised cell viability", "setting": "[1]", "result": "1.002 ± 0.0076"}, {"measurement": "normalised cell viability", "setting": "[2]", "result": "0.9983 ± 0.0029"}, {"measurement": "normalised cell viability", "setting": "[3]", "result": "0.999 ± 0.011"}, {"measurement": "normalised cell viability", "setting": "[4]", "result": "0.995 ± 0.015"}, {"measurement": "normalised cell viability", "setting": "[5]", "result": "0.984 ± 0.002"}, {"measurement": "normalised cell viability", "setting": "[6]", "result": "0.9897 ± 0.0047"}]}, {"compound": "OCC1OC(n2cnc3c(NCCc4ccccc4)ncnc32)C(O)C1O", "note": "(configuration not stated) [N6-2-Phenylethyladenosine]", "values": [{"measurement": "normalised cell viability", "setting": "[1]", "result": "1.006 ± 0.0069"}, {"measurement": "normalised cell viability", "setting": "[2]", "result": "0.9327 ± 0.0083"}, {"measurement": "normalised cell viability", "setting": "[3]", "result": "0.852 ± 0.27"}, {"measurement": "normalised cell viability", "setting": "[4]", "result": "1 ± 0.017"}, {"measurement": "normalised cell viability", "setting": "[5]", "result": "0.993 ± 0.0062"}, {"measurement": "normalised cell viability", "setting": "[6]", "result": "1 ± 0.017"}]}, {"compound": "N=C(N)NCCCCNC(=N)N", "note": "[Arcaine sulfate]", "values": [{"measurement": "normalised cell viability", "setting": "[1]", "result": "0.987 ± 0.012"}, {"measurement": "normalised cell viability", "setting": "[2]", "result": "0.994 ± 0.033"}, {"measurement": "normalised cell viability", "setting": "[3]", "result": "0.993 ± 0.0066"}, {"measurement": "normalised cell viability", "setting": "[4]", "result": "1.01 ± 0.038"}, {"measurement": "normalised cell viability", "setting": "[5]", "result": "0.987 ± 0.013"}, {"measurement": "normalised cell viability", "setting": "[6]", "result": "0.9957 ± 0.0045"}]}, {"compound": "C=C1C(=O)O[C@@H](CCC)[C@@H]1C(=O)O", "note": "[Butyrolactone 3]", "values": [{"measurement": "normalised cell viability", "setting": "[1]", "result": "1 ± 0.013"}, {"measurement": "normalised cell viability", "setting": "[2]", "result": "1.02 ± 0.015"}, {"measurement": "normalised cell viability", "setting": "[3]", "result": "0.998 ± 0.013"}, {"measurement": "normalised cell viability", "setting": "[4]", "result": "1.017 ± 0.0082"}, {"measurement": "normalised cell viability", "setting": "[5]", "result": "0.996 ± 0.0046"}, {"measurement": "normalised cell viability", "setting": "[6]", "result": "1.001 ± 0.0075"}]}, {"compound": "CCN(CC)Cc1ccc2cc(COC(=O)Nc3ccc(C(=O)NO)cc3)ccc2c1", "note": "[Givinostat (ITF2357)]", "values": [{"measurement": "normalised cell viability", "setting": "[1]", "result": "0.726 ± 0.049"}, {"measurement": "normalised cell viability", "setting": "[2]", "result": "0.00151 ± 0.0022"}, {"measurement": "normalised cell viability", "setting": "[3]", "result": "1 ± 0.018"}, {"measurement": "normalised cell viability", "setting": "[4]", "result": "0.0193 ± 0.0045"}, {"measurement": "normalised cell viability", "setting": "[5]", "result": "0.139 ± 0.006"}, {"measurement": "normalised cell viability", "setting": "[6]", "result": "0.000221 ± 0.0011"}]}, {"compound": "COc1ccc(Cn2ccc3ccc(C(=O)NO)cc32)cc1", "values": [{"measurement": "normalised cell viability", "setting": "[1]", "result": "0.959 ± 0.041"}, {"measurement": "normalised cell viability", "setting": "[2]", "result": "1.01 ± 0.029"}, {"measurement": "normalised cell viability", "setting": "[3]", "result": "0.923 ± 0.12"}, {"measurement": "normalised cell viability", "setting": "[4]", "result": "1.04 ± 0.04"}, {"measurement": "normalised cell viability", "setting": "[5]", "result": "0.9977 ± 0.004"}, {"measurement": "normalised cell viability", "setting": "[6]", "result": "1.002 ± 0.0076"}]}]}
